Consider ten compounds from PubChem BioAssay (NCATS).

A short description of assay [1]: qHTS of pediatric cancer cell lines to identify multiple opportunities for drug repurposing: Confirmatory screen for BT-12 cells (AID 1347112). Further: nearly all actives have a fitted effect of over 55% in size. Summed up: (§1)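 Viability after 48 h compound treatment at 37C, 500-1,000 cells/well, read as ATP luminescence with CellTiter-Glo. Primary screens used 11-point (MIPE, 0.78 nM-46 µM) or 8-point (NPC, 0.59 nM-46 µM) final concentrations; follow-up screens used 11-point dilutions.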
(In qHTS, concentration-response curves come from the screen itself.)

Assay [2] is described as follows: qHTS of pediatric cancer cell lines to identify multiple opportunities for drug repurposing: Confirmatory screen for LAN-5 cells (AID 1347113). Further: nearly all actives have a fitted effect of over 65% in size. Summed up: as §1
Assay [3] in a line: qHTS of pediatric cancer cell lines to identify multiple opportunities for drug repurposing: Confirmatory screen for DAOY cells (AID 1347114). Further: nearly all actives have a fitted effect of over 65% in size. Summed up: (§2)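 Viability measured as metabolically active cells via CellTiter-Glo luminescence following 48 hours of compound exposure, 11-point dilutions in confirmatory testing. 500-1,000 cells/well plated 5 hours before dosing; controls were DMSO and 2.3 µM bortezomib.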

A short description of assay [4]: qHTS of pediatric cancer cell lines to identify multiple opportunities for drug repurposing: Confirmatory screen for NB-EBc1 cells (AID 1347115).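 Further: cells exposed to compound for 48 h before the viability read; nearly all actives have a fitted effect of over 45% in size.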 The method, boiled down: as §1
Assay [5] is described as follows: qHTS of pediatric cancer cell lines to identify multiple opportunities for drug repurposing: Confirmatory screen for SJ-GBM2 cells (AID 1347116). Further: nearly all actives have a fitted effect of over 60% in size. Summed up: as §2
Assay [6] in a line: qHTS of pediatric cancer cell lines to identify multiple opportunities for drug repurposing: Confirmatory screen for BT-37 cells (AID 1347117). Further: nearly all actives have a fitted effect of over 55% in size. The settings on record: BT-37 pediatric cancer cells, viability; activity change, negative = cytotoxic: at 45.9 µM (top of the series). Summed up:
as §1

Assay [7] is described as follows: qHTS of pediatric cancer cell lines to identify multiple opportunities for drug repurposing: Confirmatory screen for TC32 cells (AID 1347118).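 Further: cells exposed to compound for 48 h before the read; nearly all actives have a fitted effect of over 65% in size.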 The method, boiled down:
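Luminescent ATP read-out (CellTiter-Glo) of metabolically active TC32 cells after 48 h exposure. Concentration-response curves came from 11-point (MIPE, 0.78 nM–46 µM) or 8-point (NPC, 0.59 nM–46 µM) primary titrations; follow-up used 11 points.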

The nature of assay [8]: qHTS of pediatric cancer cell lines to identify multiple opportunities for drug repurposing: Confirmatory screen for MG 63 (6-TG R) cells (AID 1347119). Further: nearly all actives have a fitted effect of over 55% in size. Summed up:
as §1

Assay [9] is described as follows: qHTS of pediatric cancer cell lines to identify multiple opportunities for drug repurposing: Confirmatory screen for U-2 OS cells (AID 1347122). Further: nearly all actives have a fitted effect of over 65% in size. Summed up: as §1
Assay [10] is described as follows: qHTS of pediatric cancer cell lines to identify multiple opportunities for drug repurposing: Confirmatory screen for Rh41 cells (AID 1347123).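 Further: 48 h compound exposure; nearly all actives have a fitted effect of over 60% in size.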 Summed up: as §1
Assay [11] is described as follows: qHTS of pediatric cancer cell lines to identify multiple opportunities for drug repurposing: Confirmatory screen for RD cells (AID 1347124). The method, boiled down:
as §1

Assay [12] can be described thus: qHTS of pediatric cancer cell lines to identify multiple opportunities for drug repurposing: Confirmatory screen for Rh18 cells (AID 1347125). Further: nearly all actives have a fitted effect of over 55% in size. Summed up: as §1
Assay [13] can be described thus: qHTS of pediatric cancer cell lines to identify multiple opportunities for drug repurposing: Confirmatory screen for Rh30 cells (AID 1347126). Further: nearly all actives have a fitted effect of over 55% in size. The method, boiled down: as §1
Assay [14] can be described thus: qHTS of pediatric cancer cell lines to identify multiple opportunities for drug repurposing: Confirmatory screen for Saos-2 cells (AID 1347127). Further: nearly all actives have a fitted effect of over 60% in size. The method, boiled down: as §1
Assay [15] is described as follows: qHTS of pediatric cancer cell lines to identify multiple opportunities for drug repurposing: Confirmatory screen for OHS-50 cells (AID 1347128). The method, boiled down:
as §1

Assay [16] is described as follows: qHTS of pediatric cancer cell lines to identify multiple opportunities for drug repurposing: Confirmatory screen for SK-N-SH cells (AID 1347129).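 Further: cells exposed to compound for 48 h before viability read; nearly all actives have a fitted effect of over 60% in size.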 The method, boiled down: as §1
The nature of assay [17]: qHTS of pediatric cancer cell lines to identify multiple opportunities for drug repurposing: Confirmatory screen for control Hh wild type fibroblast cells (AID 1347121). Further: nearly all actives have a fitted effect of over 70% in size. Summed up:
as §1

Inconclusive results are not listed. Activity calls are given as the source filed them. The call rests on the fitted dose curve; in most records, active means well fitted curve in the direction sought with a large enough effect; inconclusive means small, poorly fitted or top-dose-only effect, or another doubt; inactive means no such curve, though single readings can be large; an effect the other way counts as inactive or inconclusive. Non-standard residues stand in square brackets, D forms with d. Residues, ends and D or L forms follow the SMILES beside them. *: point of attachment. Nva = CCC[C@H](N)C(=O)O; Cbz = O=C(OCc1ccccc1)*
Potency means the concentration at half of the fitted maximal effect.

For `O=C(C=CC#Cc1cccc(NS(=O)(=O)c2ccccc2)c1)NO`, the Potency in [1] was 18500 nM (active); in assay [2], 2610 nM (active); in assay [3], 7370 nM (active); in assay [4], 5850 nM (active); in assay [5], 4650 nM (active); in assay [6], 2610 nM (active). Besides, the Potency in assay [7] was 737 nM (active); in [8], 2610 nM (active); in assay [9], 928 nM (active); in assay [10] it was 1650 nM (active); in [11], 5220 nM (active); in [12], 2330 nM (active). The Potency in assay [13] was 5220 nM (active); in [14] it was 2930 nM (active); in [15], 5850 nM (active); in assay [16], 4180 nM (active).
For `CCC[C@@H](C=O)NC(=O)[C@H](CC(C)C)NC(=O)[C@H](CC(C)C)NC(=O)OCc1ccccc1` (Cbz-Leu-Leu-[Nva]-aldehyde), the Potency in assay [1] is 2930 nM (active); in assay [2], 1470 nM (active); in assay [3] it was 1170 nM (active); in assay [4], 2330 nM (active); in [5] it was 2080 nM (active); in assay [6], 1170 nM (active). Also, the Potency is 1470 nM (active) in assay [7]; 827 nM (active) in assay [8]; 7370 nM (active) in [17]; 2610 nM (active) in [9]; 1040 nM (active) in assay [10]; 1310 nM (active) in [11]. Besides, the Potency in assay [12] is 3690 nM (active); in assay [14], 3290 nM (active); in [15], 2330 nM (active); in assay [16], 1320 nM (active).
`CC[C@]12C=CCN3CC[C@@]4(c5cc([C@@]6(C(=O)OC)C[C@H]7C[C@@H](C(C)(F)F)CN(Cc8c6[nH]c6ccccc86)C7)c(OC)cc5N(C)[C@H]4[C@@](O)(C(=O)OC)[C@H]1OC(C)=O)[C@@H]32`: the Potency entry in assay [1], in assay [2], in assay [3], in assay [4], in [5] and in [6] was “inactive” throughout. Besides, the Potency result in assay [8], in [17], in [9], in assay [11], in assay [12] and in [14] was “inactive” throughout. The Potency entry in assay [15] and in [16] was “inactive” each time. Moreover, the figures for the Potency in assay [7] and in assay [10] were 9270 nM (active) and 3690 nM (active), respectively.
Regarding `Cc1[nH]c(C=C2C(=O)Nc3ccccc32)c(C)c1CCC(=O)O`, the Potency entry in [1], in assay [2], in assay [3], in assay [4], in assay [6] and in [7] was “inactive” throughout. Moreover, the Potency entry in assay [8], in [17], in assay [9], in [10], in assay [11] and in assay [12] was “inactive” each time. Besides, the Potency result in [14], in assay [15] and in assay [16] was “inactive” each time.
Regarding `CC[C@@]1([C@@H]2O[C@@H]([C@H]3O[C@@](O)(CO)[C@H](C)C[C@H]3C)C[C@H]2C)CC[C@H]([C@]2(C)CC[C@]3(C[C@H](O)[C@@H](C)[C@@H]([C@@H](C)[C@@H](OC)[C@H](C)C(=O)O)O3)O2)O1`, the Potency is 1150 nM (active) in [1]; 362 nM (active) in assay [2]; 3230 nM (active) in [3]; 1620 nM (active) in assay [4]; 1150 nM (active) in assay [5]; 204 nM (active) in [6]. Further, the Potency is 288 nM (active) in assay [7]; 512 nM (active) in assay [8]; 2570 nM (active) in assay [9]; 910 nM (active) in assay [10]; 2290 nM (active) in assay [11]; 723 nM (active) in [14]. The Potency in [15] is 456 nM (active); in assay [16], 645 nM (active).
Take `Oc1ccc(-c2ccc(-c3cc(Nc4cccc(CNC5CC5)c4)n[nH]3)cc2)c(O)c1`: the Potency in assay [1] was 8270 nM (active); in [2], 2330 nM (active); in [3] it was 6570 nM (active); in assay [5] it was 14700 nM (active); in [6], 6570 nM (active); in assay [7] it was 2330 nM (active). For the same compound, the Potency was 5220 nM (active) in [9]; 3690 nM (active) in assay [10]; 5220 nM (active) in assay [11]; 16500 nM (active) in [12]; 9270 nM (active) in assay [14]; 1470 nM (active) in assay [15]. In addition, the Potency result in assay [8], in assay [17] and in assay [16] was “inactive” throughout.
For the compound `CC(C)(O)Cn1c(NC(=O)c2ccc(-c3cn[nH]c3)s2)nc2cc(CN3CCOCC3)ccc21`, the Potency in assay [1] is 1040 nM (active); in assay [2], 1040 nM (active); in [3] it was 2610 nM (active); in assay [5] it was 1170 nM (active); in assay [6], 737 nM (active); in assay [7], 1310 nM (active). Further, the Potency was 1170 nM (active) in assay [8]; 5220 nM (active) in assay [17]; 1170 nM (active) in assay [9]; 585 nM (active) in assay [10]; 827 nM (active) in assay [11]; 1310 nM (active) in [12]. Besides, the figures for the Potency in [14], in [15] and in [16] were 585 nM (active), 827 nM (active) and 1320 nM (active), respectively.
In the case of `CC(C=CC1=C(C)CCCC1(C)C)=CC=CC(C)=CC(=O)Nc1ccc(O)cc1`, the Potency in assay [1] was 24000 nM (active); in assay [2] it was 6030 nM (active); in assay [3], 33900 nM (active); in assay [4], 13500 nM (active); in [5] it was 2400 nM (active); in assay [6] it was 38000 nM (active). Moreover, the Potency in assay [7] was 2140 nM (active); in [8], 42700 nM (active); in [9] it was 12000 nM (active); in [10], 5370 nM (active); in assay [12], 42700 nM (active); in assay [14] it was 38000 nM (active). Besides, the Potency in assay [15] is 42700 nM (active); in assay [16], 38200 nM (active).
For the compound `Nc1nc2c(c(=O)[nH]1)N(C=O)[C@H](CNc1ccc(C(=O)N[C@@H](CCC(=O)O)C(=O)O)cc1)CN2`, the Potency result in assay [1], in assay [2], in [3], in assay [4], in assay [5] and in assay [6] was “inactive” in each case. Further, the Potency entry in [8], in assay [9], in [10], in [11], in assay [12] and in assay [14] was “inactive” throughout. Moreover, the Potency entry in assay [15] and in assay [16] was “inactive” in each case. The Potency in assay [7] is 10400 nM (active).
On to `C[C@@H](Oc1ccc2[nH]nc(C=Cc3cnn(CCO)c3)c2c1)c1c(Cl)cncc1Cl`, for which the Potency was 23300 nM (active) in [1]; 827 nM (active) in [2]; 18500 nM (active) in assay [3]; 18500 nM (active) in assay [5]; 18500 nM (active) in [6]; 2330 nM (active) in assay [7]. The Potency in assay [8] is 737 nM (active); in [17], 13100 nM (active); in assay [9], 2080 nM (active); in assay [10] it was 104 nM (active); in assay [11], 5220 nM (active); in assay [12], 3690 nM (active). The Potency in [13] is 4140 nM (active); in assay [14] it was 2610 nM (active); in assay [15] it was 4140 nM (active). In assay [16], the Potency entry is “inactive”.
